Laboratory results reported in PubChem BioAssay (NCI).
The panel holds about 79,000 compounds, 15% with a hit somewhere; the sample as a whole holds those more often. Values without a mark were called inactive. Rule as the data show it: active = growth inhibition above about 70%; inactive = the rest.

Test: NCI Yeast Anticancer Drug Screen. Data for the bub3 strain (AID 167)
Settings: S. cerevisiae bub3 mutant strain, at 50.0 µM, active compounds read high
Outline: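 Compounds were applied to a genetically altered yeast strain carrying a cell-cycle control defect. Growth inhibition was scored against vehicle-treated controls.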
With `CCOC(=O)CCC(NC(=O)c1ccc(Nc2nc3ccccc3nc2-c2cccs2)cc1)C(=O)OCC` (stereo not given) the growth inhibition was 9.2%. In the case of `O=C(O)CC(NC(=O)c1cnc2ccccc2n1)C(=O)O` (stereo not given), the growth inhibition is reported as 12.7%. Compound `C[C@]12CCC(=O)C=C1CC[C@@H]1C2CC[C@]2(C)Nc3[nH]ncc3CC12` (stereo not given in full) has a growth inhibition of 11.8%. `CC1OC(OC2C(Oc3cc(O)c4c(=O)cc(-c5ccc(O)cc5)oc4c3)OC(CO)C(O)C2O)C(O)C(O)C1O` (stereo not given) showed a growth inhibition of 6.35%. With `CC1(C)Cc2ccccc2C(C)(Cl)C(=O)N1` (stereo not given) the growth inhibition was -26.9%. `CC(C)CCCC(C)C1CCC2C3CCC4CC(=O)/C(=C\O)CC4(C)C3CCC12C` (stereo not given) showed a growth inhibition of 25.6%. Compound `O=C(c1ccc(Cl)cc1)C1C(c2ccccc2)C1[N+](=O)[O-]` (stereo not given) has a growth inhibition of 16.4%. `CCOP(C)(=O)/C(Cc1ccc(OC)c(OC)c1)=N\O` (stereo not given) showed a growth inhibition of 23%. `NNC(=O)c1c(-c2cccnc2)cnc2ccccc12` showed a growth inhibition of -4.8%. `O=C(Nc1nc(=S)[nH][nH]1)C(=O)C1C(=O)Nc2ccccc2S1=O` (stereo not given) gave a growth inhibition of -20.9%. `CCCCCCC#CC(=O)OCCCC` showed a growth inhibition of -21.5%. With `Cc1ccc(C(=O)OCc2ccccc2CN2CCCCC2)cc1` the growth inhibition was 3.6%. With `Cc1cc(S(=O)(=O)NC(=NCC(=O)NN)NN)c(S)cc1Cl` the growth inhibition was 1.3%. For `Cc1nc2[nH]cc(-c3ccccc3)c2c(=N)n1-c1ccc(F)cc1`, the growth inhibition was -7.6%. In the case of `COc1cc(=O)cc2n(-c3cc(OC)c(O)c(OC)c3)c3ccccc3nc1-2`, the growth inhibition is reported as -8.3%. With `[Cl][Sm]([Cl])[Cl]` the growth inhibition was 27.6%. With `CCOC(=O)CNC(=O)CCC(=O)OC` the growth inhibition was 5.55%. `O=C(O)c1ccc2c(c1)Cc1ccccc1-2` showed a growth inhibition of 35.6%. In the case of `Nc1ncc2c(ncn2CC(O)CO)n1` (stereo not given), the growth inhibition is reported as -3%. For `N#Cc1c(Br)n(C2OC(CO)C(O)C2O)c2ncncc12` (stereo not given), the growth inhibition was 4.7%. In the case of `Oc1cccc(C(c2ccccc2)c2ccccc2)c1`, the growth inhibition is reported as -3.6%. For `CC(C)=CC1C(C(=O)O)C1(C)C` (stereo not given), the growth inhibition was 8.4%. For `Oc1ccc2c(c1)c1ccccc1c1ncccc21`, the growth inhibition was 9.35%. With `CC(C)(SC(=N)N)B(O)O` the growth inhibition was -8.35%. `O=C(Nc1cccc(Cl)c1)c1cc2cc(N=Nc3ccc(Br)cc3)ccc2oc1=O` gave a growth inhibition of 9.45%. `CCCC(CCC)(CCC)CCN(C)C` showed a growth inhibition of -8.65%. Work on `Cn1nc2ccccc2cc1=O` yielded a growth inhibition of 10.8%. With `COc1nc(NC2OC(CO)C(O)C(O)C2O)c(C(C)=O)c(=O)n1C` (stereo not given) the growth inhibition was -6.25%. For `CC(=O)CC(=O)N1CCC(C)CC1`, the growth inhibition was -14.1%. In the case of `COc1cc2cnc3c4ccccc4ccc3c2cc1OC`, the growth inhibition is reported as -2.85%. Compound `NCCSCCC(=O)O` has a growth inhibition of -28.4%. Work on `COc1ccc(C2CC(c3c(C)nn(-c4ccccc4)c3-c3ccc(C)cc3O)=NN2c2ccccc2)cc1` (stereo not given) yielded a growth inhibition of -3%. In the case of `CCc1cn(C2CC(CO)C(CO)S2)c(=O)[nH]c1=O` (stereo not given), the growth inhibition is reported as -8.55%. With `CSc1ccc(NC(=O)Nc2ccc(Nc3ccccc3)cc2)cc1` the growth inhibition was 14.2%. Work on `COc1cc(NC(C)CCCN)c2nccc(C)c2c1` (stereo not given) yielded a growth inhibition of -62.5%. In the case of `C/C=C/C(=O)OCCCCCCCCCCCCCCCCCC`, the growth inhibition is reported as 15.5%. Work on `O=C1OCC(c2ccccc2)(c2ccccc2)C(=O)N1O` yielded a growth inhibition of 5.65%. Work on `Oc1cccnc1CN1CCOCC1` yielded a growth inhibition of -6.15%. With `Cc1ccc(N)cc1S(=O)(=O)O` the growth inhibition was 3%. In the case of `O=[N+]([O-])c1ccc2c(c1)Cc1cc([N+](=O)[O-])ccc1-2`, the growth inhibition is reported as -54.1%.

Test: NCI Yeast Anticancer Drug Screen. Data for the mlh1 rad18 strain (AID 175)
Settings: S. cerevisiae mlh1 rad18 strain growth inhibition; at 50.0 µM; active compounds read high
Outline: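 Test agents were incubated with a yeast strain of defined genotype (DNA damage repair defect). Inhibition of growth was derived by comparison with vehicle-exposed cultures.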
For `CCOC(=O)CCC(NC(=O)c1ccc(Nc2nc3ccccc3nc2-c2cccs2)cc1)C(=O)OCC` (stereo not given), the growth inhibition was -34.7%. `O=C(O)CC(NC(=O)c1cnc2ccccc2n1)C(=O)O` (stereo not given) showed a growth inhibition of -1%. Compound `C[C@]12CCC(=O)C=C1CC[C@@H]1C2CC[C@]2(C)Nc3[nH]ncc3CC12` (stereo not given in full) has a growth inhibition of 27.1%. `CC1OC(OC2C(Oc3cc(O)c4c(=O)cc(-c5ccc(O)cc5)oc4c3)OC(CO)C(O)C2O)C(O)C(O)C1O` (stereo not given) showed a growth inhibition of -7.65%. Compound `CC1(C)Cc2ccccc2C(C)(Cl)C(=O)N1` (stereo not given) has a growth inhibition of 17.8%. `CC(C)CCCC(C)C1CCC2C3CCC4CC(=O)/C(=C\O)CC4(C)C3CCC12C` (stereo not given) gave a growth inhibition of 67.2%. With `O=C(c1ccc(Cl)cc1)C1C(c2ccccc2)C1[N+](=O)[O-]` (stereo not given) the growth inhibition was 31%. `CCOP(C)(=O)/C(Cc1ccc(OC)c(OC)c1)=N\O` (stereo not given) showed a growth inhibition of -17.2%. In the case of `NNC(=O)c1c(-c2cccnc2)cnc2ccccc12`, the growth inhibition is reported as -31.4%. With `O=C(Nc1nc(=S)[nH][nH]1)C(=O)C1C(=O)Nc2ccccc2S1=O` (stereo not given) the growth inhibition was -0.6%. `CCCCCCC#CC(=O)OCCCC` showed a growth inhibition of -16.4%. `Cc1ccc(C(=O)OCc2ccccc2CN2CCCCC2)cc1` showed a growth inhibition of 2.1%. Compound `Cc1cc(S(=O)(=O)NC(=NCC(=O)NN)NN)c(S)cc1Cl` has a growth inhibition of 15.4%. With `Cc1nc2[nH]cc(-c3ccccc3)c2c(=N)n1-c1ccc(F)cc1` the growth inhibition was 0.55%. `COc1cc(=O)cc2n(-c3cc(OC)c(O)c(OC)c3)c3ccccc3nc1-2` gave a growth inhibition of 23.5%. Compound `[Cl][Sm]([Cl])[Cl]` has a growth inhibition of 9.6%. In the case of `CCOC(=O)CNC(=O)CCC(=O)OC`, the growth inhibition is reported as -9.1%. In the case of `O=C(O)c1ccc2c(c1)Cc1ccccc1-2`, the growth inhibition is reported as 42%. With `Nc1ncc2c(ncn2CC(O)CO)n1` (stereo not given) the growth inhibition was -3.25%. In the case of `N#Cc1c(Br)n(C2OC(CO)C(O)C2O)c2ncncc12` (stereo not given), the growth inhibition is reported as 2.7%. With `Oc1cccc(C(c2ccccc2)c2ccccc2)c1` the growth inhibition was -3.95%. With `CC(C)=CC1C(C(=O)O)C1(C)C` (stereo not given) the growth inhibition was 10.2%. Work on `Oc1ccc2c(c1)c1ccccc1c1ncccc21` yielded a growth inhibition of 49%. For `CC(C)(SC(=N)N)B(O)O`, the growth inhibition was -7.7%. `O=C(Nc1cccc(Cl)c1)c1cc2cc(N=Nc3ccc(Br)cc3)ccc2oc1=O` showed a growth inhibition of 18.2%. With `CCCC(CCC)(CCC)CCN(C)C` the growth inhibition was -33.8%. With `Cn1nc2ccccc2cc1=O` the growth inhibition was 14.9%. With `COc1nc(NC2OC(CO)C(O)C(O)C2O)c(C(C)=O)c(=O)n1C` (stereo not given) the growth inhibition was 12.5%. `CC(=O)CC(=O)N1CCC(C)CC1` showed a growth inhibition of -10.2%. With `COc1cc2cnc3c4ccccc4ccc3c2cc1OC` the growth inhibition was -9.3%. `NCCSCCC(=O)O` gave a growth inhibition of -22.6%. Work on `COc1ccc(C2CC(c3c(C)nn(-c4ccccc4)c3-c3ccc(C)cc3O)=NN2c2ccccc2)cc1` (stereo not given) yielded a growth inhibition of 50.5%. `CCc1cn(C2CC(CO)C(CO)S2)c(=O)[nH]c1=O` (stereo not given) showed a growth inhibition of -6.7%. Work on `CSc1ccc(NC(=O)Nc2ccc(Nc3ccccc3)cc2)cc1` yielded a growth inhibition of 23.3%. With `COc1cc(NC(C)CCCN)c2nccc(C)c2c1` (stereo not given) the growth inhibition was -36.9%. `C/C=C/C(=O)OCCCCCCCCCCCCCCCCCC` gave a growth inhibition of 21%. `O=C1OCC(c2ccccc2)(c2ccccc2)C(=O)N1O` gave a growth inhibition of 16.5%. Compound `Oc1cccnc1CN1CCOCC1` has a growth inhibition of 6.95%. Work on `Cc1ccc(N)cc1S(=O)(=O)O` yielded a growth inhibition of 21.6%. For `O=[N+]([O-])c1ccc2c(c1)Cc1cc([N+](=O)[O-])ccc1-2`, the growth inhibition was 51.2%.
